# Test results reported in PubChem BioAssay AID623868 (Vanderbilt High Throughput Screening Facility, 2012).
# About 760 (36%) of roughly 2,100 compounds were called active. Not all results are given here. A number with no mark means an inactive call.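 The calls were made as follows: active = thallium-flux fluorescence traces judged by eye to show enhanced or reduced glutamate response, manual score 1 or -1, so both directions (some results past the limit were not filed as active); inactive = the rest, including fluorescent or raised-baseline compounds.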
# Experiment: non-GIRK thallium flux modulation in mGlu8 cells, confirmation, counter-screen for GIRK activator project, cell-based, HEK-293 rmGlu8, no GIRK (AID 623868);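 also: extra codes mark interference with 3 for fluorescent and 4 for baseline rise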
# Conditions: thallium flux fluorescence, at 10 µM, actives lie on both sides, codes: 1 enhancer, -1 blocker, 0 none, thallium stimulus containing EC20 glutamate
row,Structure (SMILES),manual score
1,CN1C2C=C3C(C#N)=C(N)C(C#N)(C#N)[C@@H](c4ccsc4)[C@@H]3C1CC2 (some centres not stated),0
2,CSc1nc(Sc2ccccc2)c2ccccc2n1,0
3,Cc1cccn2c(=O)c3cc(C#N)c(=NC(=O)c4cccnc4)n(CC4CCCO4)c3nc12 (configuration not stated),3
4,C=CCn1c(=S)[nH]c2nc3c(cc2c1=O)CCCC3,1 (active)
5,CCOC(=O)c1ccc(NC(=O)N2CCN(Cc3cccc(F)c3)CC2)cc1,0
6,CNC(=S)N1CCN(c2ccc(OC)cc2)CC1,0
7,CCOC(=O)C1CCCN(c2nc(C)nc3c2oc2ccccc23)C1 (configuration not stated),0
8,COc1cccc(C(=O)NC(=S)N2CCN(c3ccc(C(F)(F)F)cc3[N+](=O)[O-])CC2)c1,1 (active)
9,Cc1ccc2nc(NCc3ccccc3)[nH]c2c1,0
10,CCOC(=O)CSC1=C(C#N)C(=O)NC(c2ccc(OC)c(OC)c2)S1 (configuration not stated),0
11,COc1ccccc1/C=C/C(=O)NC(=S)N(C)C1CCCCC1,1 (active)
12,Cc1nn(-c2ccccc2)c(OC(=O)c2cccs2)c1S(=O)(=O)c1ccccc1,0
13,CC1(c2ccccc2)CC(C)(C)N2C(=O)/C(=C3\SC(=S)NC3=O)c3cccc1c32 (configuration not stated),1 (active)
14,C/C(=N\NC(=O)c1ccccc1)c1nc2ccccc2n1C,0
15,O=C1N=C(c2ccccc2)S/C1=C\c1cccs1,3
16,COc1ccccc1N(C)S(=O)(=O)c1ccc(C(=O)N(CC(N)=O)C(C)C)cc1,0
17,COc1ccc2occ(C(=O)c3ccc(N=C(C)N(C)C)cc3)c2c1,0
18,CCc1ccc(C(=O)OCC(=O)Nc2cccc(S(=O)(=O)NC3=NCCCCC3)c2)cc1,0
19,CC1CCCCN1CC(=O)Nc1ccc(Oc2ccccc2)cc1 (configuration not stated),0
20,Cc1c(C)[n+](=O)c2c(n1[O-])CCC2,0
21,CCOC(=O)c1cccc(-n2c(C)cc(C=O)c2C)c1,0
22,S=C(Nc1ccc(Oc2ccccc2)cc1)NC1CCCC1,0

row,Structure (SMILES),manual score
1,O=C(Nc1nncs1)c1ccccc1NS(=O)(=O)c1cccs1,0
2,CC(C)(C)C(=O)Nc1nc2c(s1)COc1ccccc1-2,-0.5
3,CC(=O)c1cccc(NC(=S)NC(=O)c2cccc(Cl)c2)c1,1 (active)
4,CCN1c2ccccc2-c2nc3ccccc3n2C1c1ccco1 (configuration not stated),0
5,O=C(N/N=C/c1ccc([N+](=O)[O-])s1)c1cccc(Br)c1,0.5
6,Cc1ccc(/C=N/n2c(COc3ccccc3)n[nH]c2=S)s1,1 (active)
7,CC(=O)C1=C(C)NC(SCC(=O)c2ccc(Cl)cc2Cl)=C(C#N)C1c1ccco1 (configuration not stated),-1 (active)
8,CC1=NN(c2ccccc2)C(=O)C1C(=O)c1ccc(Cl)cc1 (configuration not stated),1 (active)
9,COC(=O)Nc1nc(C)c(C(=O)N(C)C)s1,0
10,CCOC(=O)/C(=C/C=C1\Sc2ccccc2N1CC)C(C)=O,3
11,CCCCN(C)S(=O)(=O)c1ccc(C(=O)Nc2nnc(-c3cccs3)o2)cc1,1 (active)
12,Cc1cccc(C(=O)NC(=S)NNC(=O)c2ccccc2Cl)c1,1 (active)
13,CCC(=O)N1c2ccc(C)cc2C2=NNC(=S)NC21O (configuration not stated),1 (active)
14,Cc1ccc(C)c(-n2nnnc2SCC(=O)Nc2cccc(-c3nnc4n3CCCCC4)c2)c1,3
15,Cc1ccc(NC(=S)NNc2ncc(C(F)(F)F)cc2Cl)c(C)c1,1 (active)
16,C#CCSc1nnc(-c2cccc3ccccc23)o1,0
17,COc1ccc2nc(/N=C/c3c(C)[nH]n(-c4ccc(C)cc4C)c3=O)sc2c1,1 (active)
18,Cc1ccccc1/C=c1\s/c(=C\C(=O)C(C)(C)C)[nH]c1=O,0.5
19,CCOC(=O)c1oc2nc(C(C)C)c3c(c2c1N)CC(C)(C)OC3,0
20,Cc1ccc(C2CC2C(=O)NNC(=S)Nc2ccc(Cl)cc2)cc1 (configuration not stated),0.5
21,O=C(NC(=S)NNC(=O)c1cccs1)c1ccc(Br)o1,1 (active)
22,CC(=O)c1ccc(N2CCCC2)c(F)c1,0

row,Structure (SMILES),manual score
1,O=C(NC(=S)N1CCN(Cc2ccc3c(c2)OCO3)CC1)c1cccc(Br)c1,1 (active)
2,CC(C)OC(=O)/C(=C/c1cccnc1)NC(=O)c1ccccc1,0
3,COc1ccc(Cn2nnnc2C(c2ccccc2Cl)N2CCN(C3CCCC3)CC2)cc1 (configuration not stated),0
4,CCc1ccc2nc(NC(=O)c3cc(C)on3)sc2c1,1 (active)
5,Nc1nc(Nc2ccccc2)nc(NCc2ccco2)c1[N+](=O)[O-],0
6,Cc1cc(C)n(CC(=O)O)n1,0
7,O=C(CC(=O)Nc1ccccn1)Nc1ccccn1,0
8,COc1ccc(C)cc1S(=O)(=O)Nc1cccc(Cl)c1Cl,0.5
9,O=C(NC(=S)Nc1nc2ccccc2s1)c1cccs1,1 (active)
10,COc1cc(OC)c2nc(C)c3c(c2c1)N(c1ccc(O)cc1)CC3,0
11,CCCN(CCC)C(=S)NC(=O)c1ccc(-c2ccccc2)cc1,1 (active)
12,COc1ccc(CNc2nc(-c3cccnc3)nn2C(=O)c2ccco2)cc1,-1 (active)
13,Fc1ccc(/C=N/n2c(-c3cccs3)n[nH]c2=S)cc1,1 (active)
14,O=C(NC(=S)Nc1ccc2c(c1)OCO2)c1ccccc1,1 (active)
15,CCN(CC)C(=O)CSc1nc2ccccc2c(=O)n1-c1ccccc1OC,-1 (active)
16,C1CCC2(CC1)OCC1(CO2)COC2(CCCCC2)OC1,0
17,O=C(CN1CCOCC1)Nc1ccc(C2CCCCC2)cc1,0
18,O=C(COc1ccc(Cl)cc1Cl)Nc1ccccn1,0
19,Cc1ccc(C)c(NC(=S)NNC(=O)c2csc3c2CCCC3)c1,1 (active)
20,CCn1nc(C(=O)OCC(=O)c2c[nH]c3ccccc23)c2ccccc2c1=O,-1 (active)
21,CCC(C)NC(=O)CN1C(=O)CC(C)(C)S(=O)(=O)c2ccccc21 (configuration not stated),0
22,C=CCNC(=S)Nc1nc2c(cc1C(=O)OCC)CCCC2,1 (active)

row,Structure (SMILES),manual score
1,Cc1cccc(NC(=O)NC(C)CCc2ccccc2)c1 (configuration not stated),0
2,C=CCN(CC=C)C(=S)NC(=O)c1ccc([N+](=O)[O-])cc1,1 (active)
3,CC(c1ccccc1)n1c(SCC(=O)N2CC(=O)Nc3ccccc32)nc2ccccc2c1=O (configuration not stated),0
4,COC(=O)[C@H](CC(C)C)NC(=O)Nc1ccc2c(c1)OCCO2,0
5,C/C(=N\NC(=O)COc1ccc(C)cc1C(C)C)c1ccc(-n2ccnc2)cc1,0
6,CCCOc1cccc(OCCSc2nc(C)cc(=O)[nH]2)c1,0
7,CCCCn1nc(C(=O)N2CCc3ccccc32)c2ccccc2c1=O,0
8,CCOC(=O)CSc1cc(CSc2ccccc2)nc(-c2ccccc2)n1,0
9,Cc1ccc2c(Cl)cc(Cl)c(OCC(=O)NCc3ccco3)c2n1,1 (active)
10,Cc1ccc(OCC(=O)N/N=C/c2cccn2C)cc1,0
11,CCCn1c(=O)c2ccccc2n2c(SCCOc3ccccc3F)nnc12,-0.5
12,CCCN(CCC)CCCOC(=O)c1ccc(Cl)cc1Cl,0
13,CC(Sc1nc2ccccc2c(=O)[nH]1)C(=O)O (configuration not stated),0
14,CC(=C/c1ccccc1)/C=N/n1c(-c2ccco2)n[nH]c1=S,1 (active)
15,CC(=O)Nc1nnc(C)s1,0
16,Cc1ccc(C)c(N=C2CCCN2Cc2ccccc2)c1C#N,-1 (active)
17,C=CCN(CC=C)C(=S)NC(=O)c1ccc(C)c(Br)c1,1 (active)
18,COC(=O)c1sccc1NC(=O)CSc1ccccc1NS(=O)(=O)c1ccccc1Cl,1 (active)
19,Cc1cc(-c2n[nH]c(=S)n2/N=C/c2ccc(Br)s2)n[nH]1,1 (active)
20,Cc1ccccc1C(=O)NNC(=O)C(=O)Nc1cccc(Cl)c1C,1 (active)
21,CC(C)Sc1oc(-c2ccco2)nc1S(=O)(=O)c1ccccc1,0
22,Cc1ccccc1C(=O)Nc1ccc2nc3n(c(=O)c2c1)CCC3,0

row,Structure (SMILES),manual score
1,CCc1cc2cccc(C)c2nc1SCC(=O)c1ccc(NC(C)=O)cc1,1 (active)
2,CCCCCn1nc(-c2ccccc2)c2nc3ccccc3nc21,3
3,COCCCNc1c2c3c(cccc3[nH]c1=O)C(=O)c1ccccc1-2,3
4,O=C1C(Cl)=C(N2CCOCC2)C(=O)N1c1cccc(Cl)c1,0
5,COc1ccc(NC(=O)Nc2ccccc2C(=O)N2CCCC2)cc1,0
6,COc1ccc(/C=C2\C(=O)NC(=S)N2C(=O)c2ccc(F)cc2)cc1,1 (active)
7,Cc1ccc2c(CC(=O)NC3CCCc4ccccc43)coc2c1 (configuration not stated),0
8,O=C(c1csc2c1CCCC2)N1CCN(c2ccc(F)cc2)CC1,0
9,CCc1nc2cc(Cl)c(Cl)cc2[nH]1,0
10,O=[n+]1c2c(n([O-])c3cc(F)c(N4CCCC4)cc31)CCC2,3
11,CCN(CC)c1ccc2cc(C(=O)NNC(=O)c3ccc(S(=O)(=O)N4CCCCC4)cc3)c(=O)oc2c1,0
12,Cc1cccc(N2C(=O)CS/C2=N\NC(=O)c2ccc(Cl)cc2)c1C,1 (active)
13,Cc1ccccc1-c1nc(CN2CCC(C(=O)NCCCN3CC(C)CC(C)C3)CC2)c(C)o1 (configuration not stated),0
14,CCOC(=O)c1ccc(N2C(=O)C(O)=C(C(C)=O)C2c2ccccc2)cc1 (configuration not stated),-0.5
15,CNC(=S)N/N=C(\C)c1ccc(Cl)s1,1 (active)
16,CCN(CC)c1ccc(C(=O)NC(=S)N2CCN(Cc3ccc4c(c3)OCO4)CC2)cc1,1 (active)
17,O=C(COc1ccccc1)NC(=S)Nc1cccc([N+](=O)[O-])c1,1 (active)
18,Cc1cccc(S(=O)(=O)NC(Cc2c[nH]c3ccccc23)C(=O)O)c1 (configuration not stated),0
19,CN(C)Cc1c(O)c(Cl)cc2c3c(c(=O)oc12)CCCC3,0
